# Records with an inconclusive call do not appear. Values without a mark were called inactive. The source made the active and inactive calls. Calls come from the whole dose curve; as a rule, active = well fitted inhibition curve with a large enough effect; inconclusive = small, poorly fitted or top-dose-only effect; inactive = no such curve, though single readings can be large or run the other way.
# Molecular target: Tumor susceptibility gene 101 protein (Homo sapiens) (UniProt Q99816)
# Test: qHTS Assay for Iinhibitors of HIV-1 Budding by Blocking the Interaction of PTAP/TSG101: Hit Validation in TR assay
# Conditions: Tsg101 binding domain + Texas Red-labeled PTAP peptide, fluorescence polarization, 20 min; series mostly up to 57.5 µM; activity change, negative = inhibition: at the top concentration
# Method in brief: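 Texas Red-PTAP peptide (50 nM) binding to Tsg101 binding domain (10 uM), both final, in pH 7.5 HEPES buffer, read as polarization after 20 min at room temperature; compounds pinned before peptide addition.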
# % is set by controls: 0 for no effect and ±100 for the full control effect; potency is the fitted concentration of half-maximal effect.
# Chain of Tumor susceptibility gene 101 protein (Homo sapiens) (Q99816 whole entry, looked up): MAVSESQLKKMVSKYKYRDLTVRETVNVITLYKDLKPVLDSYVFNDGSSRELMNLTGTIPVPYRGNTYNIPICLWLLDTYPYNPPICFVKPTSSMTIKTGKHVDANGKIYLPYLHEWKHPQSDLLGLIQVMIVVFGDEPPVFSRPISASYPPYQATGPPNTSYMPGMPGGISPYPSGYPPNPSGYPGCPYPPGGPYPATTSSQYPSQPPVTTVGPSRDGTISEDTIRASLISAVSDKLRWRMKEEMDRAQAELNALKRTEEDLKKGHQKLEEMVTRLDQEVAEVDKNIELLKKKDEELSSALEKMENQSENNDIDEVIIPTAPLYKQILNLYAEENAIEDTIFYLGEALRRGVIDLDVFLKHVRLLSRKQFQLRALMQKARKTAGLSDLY
SMILES,"activity change, negative = inhibition [%]",Potency
COc1ccc(-c2cc(C(=O)N3CC(C)CC(C)C3)c3ccccc3n2)cc1OC (centres undefined),-13.2,
S=C(NCc1ccccc1)Nc1cccc(Cl)c1,-0.728,
CSc1ccc(C2C(C(=O)c3ccco3)=C(O)C(=O)N2c2nnc(SC)s2)cc1 (centres undefined),16.3,
CC1=CC(=C(C#N)c2nc3ccccc3s2)C=C(C)N1c1ccc(F)cc1F,24.7,
Cc1ccc(C2C3CN(C(C)C)CC=C3C(C#N)=C(N)C2(C#N)C#N)cc1 (centres undefined),5.49,
COc1ccc(OC)c(/C=C2\N=C(c3ccccc3)OC2=O)c1,-9.86,
O=C1Nc2ccc(Cl)cc2C12Nc1ccccc1-c1nnc(SCc3ccccc3F)nc1O2 (centres undefined),-20.4,
COc1cc2c(cc1OC)-c1cc3ccc4c(c3c[n+]1CC2)OCO4,-22.7,
CC(=O)OCCn1c2nc(=O)[nH]c(=O)c-2nc2cc(C)c(C)cc21,-16.8,
CCN(CC)c1ccc(/C=C/C(=O)c2ccc(Br)cc2)cc1,,16.3 µM (active)
Nc1nnnn1/N=C/c1cc(Cl)cc(Cl)c1O,22.9,
Cc1cc(NS(=O)(=O)c2ccc(NC(=O)COc3c(C)cc(Br)cc3C)cc2)no1,-16.4,
CC1=CC(=C(C#N)c2nc3ccccc3s2)C=C(C)N1c1ccc(F)cc1,-3.68,
O=C1CCCC2=C1Sc1ccc(Cl)cc1N2,17,
N#CC(C(=O)NCc1ccccc1)c1nc2ccccc2nc1N1CCCC1 (centres undefined),28.4,
COCCCNC(=O)C(C#N)c1nc2ccccc2nc1N1CCCC1 (centres undefined),25.7,
Cc1cccc(N2C(=O)c3cccc4c(N(C)CCO)ccc(c34)C2=O)c1,-10.9,
COc1ccc(N=Nc2nc3cc(Br)c(Br)cc3n2C)c(OC)c1,-5.67,
Cc1cccc2cc(/C=C3\N=C(c4ccccc4)OC3=O)c(N3CCOCC3)nc12,-4.21,
Fc1ccc(C2=CC(c3ccc(Br)o3)n3ncnc3N2)cc1 (centres undefined),0.977,

SMILES,"activity change, negative = inhibition [%]",Potency
COc1ccc(-c2onc3ccc(Br)cc23)cc1,179,
CCCCCCN1C=CC=C/C1=C/C=C(C#N)C#N,39.2,
COC(=O)c1cc(N2CCN(C)CC2)nc2ccccc12,-2.81,
CCCCNC(=O)C(C#N)c1nc2ccccc2nc1N1CCN(Cc2ccc3c(c2)OCO3)CC1 (centres undefined),5.84,
CC(=O)Nc1ccc(N2C(=O)c3cccc4c(O)ccc(c34)C2=O)cc1,-14.6,
O=c1c(-c2cc3ccccc3o2)[n+]([O-])c2ccccc2n1OCc1ccccn1,202,
O=S(=O)(Nc1cccc(-c2ccc(N3CCCCCC3)nn2)c1)c1cccc(F)c1,11.7,
CCCn1c(=N)c(S(=O)(=O)c2ccccc2)cc2c(=O)n3cccc(C)c3nc21,1.27,
CCN(c1ccc(N=Cc2c(O)n(Cc3ccc(OC)cc3)c(=O)c3ccccc23)cc1)C(C)C,-9.69,
COc1ccccc1NC(=O)C(C)OC(=O)C1CC(=O)N(c2ccc3c(c2)OCCO3)C1 (centres undefined),2.66,
O=C(O)CCNc1ccc(NCCC(=O)O)c2c1C(=O)c1ccccc1C2=O,43.6,
COc1cccc2c1C(=O)c1c(O)c3c(c(O)c1C2=O)C[C@@](O)(C(=O)CO)C[C@@H]3OC1CC(N)C(O)C(C)O1 (some centres undefined),20.3,
O=C(CCl)N1c2ccccc2Oc2ccc3ccccc3c21,-7.01,
Cc1cc(C)n2nc3nc4c(cc3c2n1)CCCC4,-6.13,
Cn1c(O)c(N=Nc2ccc(F)cc2)c2ccccc21,-8.42,
O=c1[nH]c(-[n+]2ccccc2)c(/C=N/NC([S-])=Nc2ccccc2)s1,6.15,
O=c1[nH]c2c(s1)C=Nc1ccccc1N2,-16.5,
O=C(OCCN1C(=O)c2cccc3c(N4CCOCC4)ccc(c23)C1=O)c1cccc(Cl)c1,-22.4,
O=C1c2cccc3c(O)ccc(c23)C(=O)N1c1ccc(Cl)cc1,-1.2,
